A short description of assay [1]: qHTS assay to identify aromatase inhibitors - cell viability counter screen (AID 743084).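 Further: cells stimulated with testosterone during compound exposure; nearly all actives have a fitted effect of over 55% in size.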 Further: potency means the concentration at half of the fitted maximal effect. Background: In qHTS, concentration-response curves come from the screen itself.
The target of assay [2] is Aryl hydrocarbon receptor (Homo sapiens) (UniProt P35869). In words: qHTS assay to identify small molecule that activate the aryl hydrocarbon receptor (AhR) signaling pathway (AID 743085). Further: nearly all actives have a fitted effect of over 15% in size. Further: potency means the concentration at half of the fitted maximal effect.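 On activation: HG2L7.5c1 human HepG2 liver cells with stably integrated DRE-driven firefly reporter; series mostly up to about 70 µM.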 In a few lines:
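HepG2 cells (HG2L7.5c1) stably carrying a firefly luciferase reporter driven by 20 dioxin responsive elements were exposed to compound for 24 h at 37C after a 5 h settling period; luminescence rise (ONE-Glo) indicated activation.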

Assay [3] can be described thus: qHTS assay to identify small molecule that activate the aryl hydrocarbon receptor (AhR) signaling pathway - cell viability counter screen (AID 743086).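 Further: HepG2 liver cells carrying the AhR DRE luciferase reporter; series mostly up to about 70 µM; nearly all actives have a fitted effect of over 45% in size.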 The procedure, abridged:
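HepG2-AhR-luc (HG2L7.5c1) cells, 4000/well, were preincubated 5 h at 37C, exposed to compound in qHTS format for 24 hr at 37C, then given CellTiter-Fluor for 30 min; viability was read as fluorescence in the reporter wells.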

Assay [4] in a line: qHTS assay for small molecule agonists of the antioxidant response element (ARE) signaling pathway (AID 743202; active means well fitted activation curve with a large enough effect in the signal ratio in the repeat runs, not every such curve was filed as active; the % refers to the signal ratio; further: potency means the concentration at half of the fitted maximal effect). The procedure, abridged: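 Read-out: LiveBLAzer B/G FRET substrate fluorescence after 2 h at room temperature, following 16 h compound treatment at 37 C of HepG2 cells carrying an ARE-driven beta-lactamase reporter.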
Assay [5] can be described thus: qHTS assay for small molecule agonists of the antioxidant response element (ARE) signaling pathway - cell viability counter screen (AID 743203; calls by dose curve; further: nearly all actives have a fitted effect of over 55% in size; further: potency means the concentration at half of the fitted maximal effect). The procedure, abridged: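 HepG2 cells carrying ARE-driven beta-lactamase; 2,000 cells/well; 5 hrs plating; compound pinned from DMSO; 16 hrs 37C/5% CO2; CellTiter-Glo added; 30 min RT; luminescence.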
Assay [6] is described as follows: qHTS assay for small molecule activators of the heat shock response signaling pathway - cell viability counter screen (AID 743209). Further: nearly all actives have a fitted effect of over 50% in size. Further: potency means the concentration at half of the fitted maximal effect. The procedure, abridged:
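Luminescence from CellTiter-Glo, added after the beta-lactamase FRET read, gave the viability signal. Cells were HSE-bla HeLa treated with DMSO-dissolved compounds for 5 h at 37 C following overnight plating.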

Assay [7] in a line: qHTS assay for small molecule activators of the heat shock response signaling pathway (AID 743210; active means well fitted activation curve with a large enough effect in the signal ratio in the repeat runs, with a control signal flat, not every such curve was filed as active; the % refers to the signal ratio; further: series mostly up to about 63 µM). In a few lines:
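HSE-bla HeLa cells (beta-lactamase reporter under heat shock response elements) were exposed to compounds for 5 h at 37 C, then loaded with LiveBLAzer B/G FRET substrate for 2.5 h at room temperature before fluorescence reading.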

A short description of assay [8]: qHTS assay to identify small molecule agonists of the peroxisome proliferator-activated receptor delta (PPARd) signaling pathway - cell viability counter screen (AID 743211). Further: nearly all actives have a fitted effect of over 55% in size. In a few lines: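 PPARd-bla HEK293H cells (UAS-beta-lactamase reporter) were treated with compounds for 17 h at 37 C. Viability was then read in the same wells by CellTiter-Glo luminescence after 30 min at room temperature.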

In assay [9] the target is Peroxisome proliferator-activated receptor delta (Homo sapiens) (UniProt Q03181). In words: qHTS assay to identify small molecule agonists of the peroxisome proliferator-activated receptor delta (PPARd) signaling pathway (AID 743212; calls by dose curve). The procedure, abridged:
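GeneBLAzer PPARd UAS-bla HEK293H cells (beta-lactamase reporter under UAS control), plated and rested 5 h at 37 C, then exposed to compounds in DMSO at 37 C; LiveBLAzer B/G FRET substrate added, 2 h room temperature, fluorescence read.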

Assay [10] has the same target. In words: qHTS assay to identify small molecule antagonists of the peroxisome proliferator-activated receptor delta (PPARd) signaling pathway (AID 743215; active means well fitted inhibition curve with a large enough effect in the signal ratio in the repeat runs, not every such curve was filed as active; the % refers to the signal ratio;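 further: cells stimulated with agonist L165041 at 300 nM final during compound exposure; series mostly up to about 62 µM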). In a few lines:
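Read-out is beta-lactamase FRET fluorescence, measured 2 h after substrate addition at room temperature. Beforehand, UAS-bla HEK293H cells carrying the PPARd reporter were exposed to compounds with L165041 at 300 nM final for 17 h at 37 C.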

Assay [11] can be described thus: qHTS assay to identify small molecule agonists of the farnesoid-X-receptor (FXR) signaling pathway - cell viability counter screen (AID 743218). Further: nearly all actives have a fitted effect of over 45% in size. Further: potency means the concentration at half of the fitted maximal effect. In a few lines: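 HEK 293T FXR-bla cells; 5 h pre-incubation, 16 h compound exposure at 37 C; LiveBLAzer substrate 2 h RT, then CellTiter-Glo 30 min RT, luminescence.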
Assay [12] is described as follows: qHTS assay to identify small molecule antagonists of the farnesoid-X-receptor (FXR) signaling pathway - cell viability counter screen (AID 743221; active means well fitted cell-killing curve with a large enough effect in the repeat runs, not every such curve was filed as active; further: nearly all actives have a fitted effect of over 50% in size). In a few lines:
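FXR-UAS-bla HEK 293T cells were treated with test compounds plus chenodeoxycholic acid (50 uM final) for 16 h at 37 C. Cell viability in the same wells was then read as CellTiter-Glo luminescence after 30 min at room temperature.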

Assay [13] addresses Vitamin D3 receptor (Homo sapiens) (UniProt P11473). In words: qHTS assay to identify small molecule agonists of the vitamin D receptor (VDR) signaling pathway (AID 743222; calls by dose curve). The procedure, abridged:
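VDR-bla cells, 2,000/well; 4 h preincubation 37C; cpd (DMSO) 16 h; LiveBLAzer B/G substrate 2 h RT; fluorescence intensity read.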

Assay [14] has the same target. In words: qHTS assay to identify small molecule antagonists of the vitamin D receptor (VDR) signaling pathway (AID 743223; active means well fitted inhibition curve with a large enough effect in the signal ratio in the repeat runs, not every such curve was filed as active; the % refers to the signal ratio). The procedure, abridged:
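VDR-bla cells were plated, incubated 4 h at 37C, then given compound and 1alpha,25-dihydroxyvitamin D3 (3 nM final). After 16 h at 37C, LiveBLAzer B/G FRET substrate was added for 2 h at room temperature and fluorescence read.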

A short description of assay [15]: qHTS assay to identify small molecule antagonists of the peroxisome proliferator-activated receptor gamma (PPARg) signaling pathway - cell viability counter screen (AID 743194). Further: nearly all actives have a fitted effect of over 55% in size. To be noted: Potency: co-treated with 50 nM rosiglitazone. The procedure, abridged: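 PPARg-UAS-bla HEK293H cells were plated, rested 5 h at 37 C, then treated with compounds plus rosiglitazone (50 nM final) for 17 h at 37 C; viability was then read by CellTiter-Glo luminescence after 30 min at room temperature.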

Assay [16] is described as follows: qHTS assay to identify small molecule antagonists of the peroxisome proliferator-activated receptor delta (PPARd) signaling pathway - cell viability counter screen (AID 743213). Further: nearly all actives have a fitted effect of over 50% in size. In a few lines: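 Same-well viability: cells pre-incubated 5 h, dosed with compound plus 300 nM L165041, kept 17 h at 37 C, FRET substrate 2 h RT, then CellTiter-Glo 30 min RT and luminescence.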

Assay [17] addresses Bile acid receptor (Homo sapiens) (UniProt Q96RI1). In words: qHTS assay to identify small molecule antagonists of the farnesoid-X-receptor (FXR) signaling pathway (AID 743217; active means well fitted inhibition curve with a large enough effect in the signal ratio in the repeat runs, not every such curve was filed as active; the % refers to the signal ratio). In a few lines:
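HEK 293T FXR-UAS-bla, 5000 cells/well; compound + CDCA 50 uM final; 16 h, 37 °C; B/G FRET substrate 2 h RT; fluorescence.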

Assay [18] shares this target. In words: qHTS assay to identify small molecule agonists of the farnesoid-X-receptor (FXR) signaling pathway (AID 743220; active means well fitted activation curve with a large enough effect in the signal ratio in the repeat runs, not every such curve was filed as active; the % refers to the signal ratio). The procedure, abridged:
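Beta-lactamase reporter under UAS control in GeneBLAzer FXR HEK 293T cells (5000/well) measured with LiveBLAzer FRET substrate after 2 h at room temperature. Compound exposure lasted 16 h at 37C.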

In assay [19] the target is Peroxisome proliferator-activated receptor gamma (Homo sapiens) (UniProt P37231). In words: qHTS assay to identify small molecule agonists of the peroxisome proliferator-activated receptor gamma (PPARg) signaling pathway (AID 743094; active means well fitted activation curve with a large enough effect in the signal ratio in the repeat runs, not every such curve was filed as active; the % refers to the signal ratio). In a few lines:
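Beta-lactamase FRET fluorescence was the read-out after a 1 h room-temperature substrate step, following 17 h compound treatment at 37C of HEK293H cells expressing a UAS-driven bla reporter responsive to PPARg.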

For assay [20] the target is unchanged. In words: qHTS assay to identify small molecule antagonists of the peroxisome proliferator-activated receptor gamma (PPARg) signaling pathway (AID 743191; calls by dose curve; further: series mostly up to about 63 µM; nearly all actives have a fitted effect of over 30% in size). The procedure, abridged: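 GeneBLAzer PPARg UAS-bla HEK293H cells carrying a UAS-driven beta-lactamase reporter were plated at 3000 cells/well, preincubated 5 h at 37C, then given compound for 17 h at 37C; LiveBLAzer B/G FRET substrate was read after 1 h at room temperature.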

Results filed as inconclusive are left out. More than one record can exist for a structure, and the calls need not agree. Active and inactive are the calls of the source. Unless noted, the call rests on the fitted dose curve; in most records, active means well fitted curve in the direction sought with a large enough effect in the repeat runs; inconclusive means weak or mixed curves; inactive means no such curve, though single readings can be large; an effect the other way counts as inactive or inconclusive.

Aryl hydrocarbon receptor (Homo sapiens), sequence (P35869 whole entry, looked up): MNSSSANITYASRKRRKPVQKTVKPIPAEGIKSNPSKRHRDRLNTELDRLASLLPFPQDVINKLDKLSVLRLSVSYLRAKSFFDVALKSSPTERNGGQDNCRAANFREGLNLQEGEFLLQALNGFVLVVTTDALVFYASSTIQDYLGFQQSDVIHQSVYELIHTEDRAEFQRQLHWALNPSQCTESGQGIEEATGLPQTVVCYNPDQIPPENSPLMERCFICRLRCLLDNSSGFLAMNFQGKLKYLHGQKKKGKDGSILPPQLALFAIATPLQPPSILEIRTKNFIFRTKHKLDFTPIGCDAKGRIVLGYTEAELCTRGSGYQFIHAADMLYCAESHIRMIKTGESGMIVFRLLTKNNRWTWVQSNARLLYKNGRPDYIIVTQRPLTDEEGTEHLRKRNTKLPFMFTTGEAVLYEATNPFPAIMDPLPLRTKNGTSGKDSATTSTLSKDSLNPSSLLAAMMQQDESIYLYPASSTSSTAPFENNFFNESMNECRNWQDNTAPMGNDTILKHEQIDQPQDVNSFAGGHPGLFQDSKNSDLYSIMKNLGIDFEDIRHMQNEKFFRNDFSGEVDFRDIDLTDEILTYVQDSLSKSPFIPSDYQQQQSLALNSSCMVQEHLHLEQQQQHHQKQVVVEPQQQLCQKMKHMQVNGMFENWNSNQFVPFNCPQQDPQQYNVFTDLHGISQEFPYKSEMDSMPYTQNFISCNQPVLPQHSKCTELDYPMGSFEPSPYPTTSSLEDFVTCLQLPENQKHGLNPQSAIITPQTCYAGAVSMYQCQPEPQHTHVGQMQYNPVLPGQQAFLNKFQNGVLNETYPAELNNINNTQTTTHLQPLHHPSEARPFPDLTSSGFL
Peroxisome proliferator-activated receptor gamma (Homo sapiens), sequence (P37231 whole entry, looked up): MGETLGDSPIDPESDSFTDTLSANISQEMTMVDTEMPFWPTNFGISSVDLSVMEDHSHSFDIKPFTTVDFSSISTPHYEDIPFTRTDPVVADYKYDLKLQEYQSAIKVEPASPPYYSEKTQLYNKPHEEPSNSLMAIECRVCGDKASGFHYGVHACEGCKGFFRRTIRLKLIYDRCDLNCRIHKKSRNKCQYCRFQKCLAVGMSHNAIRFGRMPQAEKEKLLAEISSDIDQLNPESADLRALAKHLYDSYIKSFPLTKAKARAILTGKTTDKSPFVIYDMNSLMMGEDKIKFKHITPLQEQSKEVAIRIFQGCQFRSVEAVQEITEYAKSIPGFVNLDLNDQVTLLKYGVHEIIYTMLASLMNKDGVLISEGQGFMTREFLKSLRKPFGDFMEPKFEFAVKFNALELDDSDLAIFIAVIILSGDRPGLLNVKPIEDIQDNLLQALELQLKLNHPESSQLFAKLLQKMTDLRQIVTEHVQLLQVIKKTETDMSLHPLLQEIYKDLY
Bile acid receptor (Homo sapiens), sequence (Q96RI1 whole entry, looked up): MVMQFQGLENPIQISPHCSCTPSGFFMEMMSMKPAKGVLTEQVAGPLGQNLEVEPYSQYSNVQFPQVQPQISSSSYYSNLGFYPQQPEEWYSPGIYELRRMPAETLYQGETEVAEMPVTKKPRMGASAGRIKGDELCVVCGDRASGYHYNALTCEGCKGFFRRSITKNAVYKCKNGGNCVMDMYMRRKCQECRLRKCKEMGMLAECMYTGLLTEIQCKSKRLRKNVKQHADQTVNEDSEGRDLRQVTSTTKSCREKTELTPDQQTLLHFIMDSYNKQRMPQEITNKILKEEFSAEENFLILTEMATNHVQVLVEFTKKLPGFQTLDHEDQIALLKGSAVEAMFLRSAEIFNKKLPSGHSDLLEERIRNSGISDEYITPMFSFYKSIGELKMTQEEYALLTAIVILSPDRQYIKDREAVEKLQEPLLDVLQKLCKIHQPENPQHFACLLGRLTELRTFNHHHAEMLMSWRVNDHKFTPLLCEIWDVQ
Vitamin D3 receptor (Homo sapiens), sequence (P11473 whole entry, looked up): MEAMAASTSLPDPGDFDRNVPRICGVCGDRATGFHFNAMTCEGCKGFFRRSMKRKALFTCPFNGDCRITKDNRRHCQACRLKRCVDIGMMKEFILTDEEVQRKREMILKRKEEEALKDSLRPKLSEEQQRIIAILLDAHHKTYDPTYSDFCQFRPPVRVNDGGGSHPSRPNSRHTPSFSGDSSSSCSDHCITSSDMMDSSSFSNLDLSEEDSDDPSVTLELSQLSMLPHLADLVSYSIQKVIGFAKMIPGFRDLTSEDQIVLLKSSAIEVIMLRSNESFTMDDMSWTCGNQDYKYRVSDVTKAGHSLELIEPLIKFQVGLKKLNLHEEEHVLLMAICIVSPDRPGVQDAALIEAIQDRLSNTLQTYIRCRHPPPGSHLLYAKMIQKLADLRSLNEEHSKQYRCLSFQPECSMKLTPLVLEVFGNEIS
Peroxisome proliferator-activated receptor delta (Homo sapiens), sequence (Q03181 whole entry, looked up): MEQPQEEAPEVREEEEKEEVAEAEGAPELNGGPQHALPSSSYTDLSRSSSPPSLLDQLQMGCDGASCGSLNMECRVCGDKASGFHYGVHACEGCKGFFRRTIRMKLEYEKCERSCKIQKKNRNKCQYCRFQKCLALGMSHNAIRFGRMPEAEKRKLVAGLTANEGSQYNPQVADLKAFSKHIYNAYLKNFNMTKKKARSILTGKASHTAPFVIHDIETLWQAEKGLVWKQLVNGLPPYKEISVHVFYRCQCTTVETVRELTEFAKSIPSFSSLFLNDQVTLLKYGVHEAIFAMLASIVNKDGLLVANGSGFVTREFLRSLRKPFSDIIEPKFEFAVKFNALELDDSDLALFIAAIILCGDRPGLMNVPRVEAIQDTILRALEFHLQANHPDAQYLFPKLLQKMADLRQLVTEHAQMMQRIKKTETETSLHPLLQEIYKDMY

As to `ClC1=C(Cl)C2(Cl)C(CBr)CC1(Cl)C2(Cl)Cl` (stereo unspecified), the Potency entry in [1], in assay [2], in assay [3], in assay [4], in [7] and in assay [8] was “inactive” each time. Also, the Potency result in assay [10] and in assay [12] was “inactive” in each case. Besides, the Potency in [5] was 54.5 µM (active) and inactive; in assay [6], 54.9 µM (active) and inactive; in assay [11], 54.9 µM (active) and inactive. For the same molecule, the outcome in [9], in assay [13] and in [14] was inactive.
In the case of `CCSC(=O)Cl`, the Potency entry in [1], in assay [2], in [3], in [15], in [5] and in assay [6] was “inactive” each time. The Potency result in assay [8], in [16], in assay [11] and in assay [12] was “inactive” in each case. Also, the molecule was classed as inactive in assay [17], in assay [18] and in [13].
Regarding `Oc1ccc2c3c1O[C@H]1[C@@H](O)C=C[C@H]4[C@@H](C2)NCC[C@@]341`, the Potency entry in assay [1], in assay [2], in assay [3], in [15], in assay [5] and in assay [6] was “inactive” throughout. The Potency entry in [11] and in assay [12] was “inactive” in each case. Moreover, the molecule was classed as inactive in [17], in assay [18], in assay [13] and in [14].
In the case of `CCCOC(=O)Cc1ccc(OCC(=O)N(CC)CC)c(OC)c1`, the Potency entry in [1], in assay [3], in assay [20], in assay [15], in [4] and in assay [5] was “inactive” throughout. Also, the Potency entry in assay [6], in assay [7], in [8], in assay [11] and in assay [12] was “inactive” throughout. Besides, the outcome in assay [19], in assay [17] and in assay [18] was inactive.
As to `CCN(CCO)CCO`, the Potency result in assay [1], in [2], in [15], in assay [5], in [6] and in assay [7] was “inactive” in each case. Also, the Potency entry in assay [8], in assay [16], in [11] and in assay [12] was “inactive” throughout. In addition, the molecule was classed as inactive in assay [9], in assay [13] and in [14].
Take `Cn1c(N)nc2c3cccnc3ccc21`: the Potency in assay [1] is 29.1 µM (active); in [2] it was 4.61 µM (active). Further, the molecule was called inactive in [19], in [9], in assay [17], in [18] and in assay [13]. The Potency entry in assay [15], in [4], in [5], in [6], in assay [7] and in [8] was “inactive” throughout. The Potency result in assay [16], in [10], in assay [11] and in assay [12] was “inactive” throughout.
On to `CC(C)(C)NC[C@H](O)c1ccc(O)cc1Cl`, for which the Potency entry in assay [1], in [3], in assay [20], in assay [15], in [4] and in assay [5] was “inactive” each time. Besides, the Potency entry in [6], in [7], in [8], in assay [10], in assay [11] and in assay [12] was “inactive” in each case. Moreover, the outcome in [19], in assay [9], in assay [17], in assay [18], in assay [13] and in [14] was inactive.
For the molecule `O=C(O)C(Br)(Br)Br`, the Potency result in assay [1], in assay [2], in assay [3], in assay [15], in assay [5] and in assay [6] was “inactive” throughout. Further, the Potency result in [7], in [8], in assay [16], in assay [11] and in assay [12] was “inactive” each time. Besides, in assay [4], the Potency is 5.44 µM (active). Also, the result in [13] and in [14] was inactive.
For `CCCN1CCC[C@@H]2Cc3nc(N)ncc3C[C@H]21`, the Potency result in [1], in [3], in assay [15], in [5], in [6] and in assay [7] was “inactive” throughout. Also, the Potency entry in assay [8], in [11] and in assay [12] was “inactive” throughout. In assay [2], the Potency was 21.1 µM (active). Besides, the molecule was called inactive in [13] and in assay [14].
For `CC(C)c1ccc(O)cc1`, the Potency result in [1], in assay [3], in [20], in assay [15], in assay [5] and in assay [6] was “inactive” in each case. Besides, the Potency result in assay [7], in assay [8], in assay [16] and in assay [11] was “inactive” throughout. In addition, the molecule was classed as inactive in assay [19], in assay [9], in assay [13] and in assay [14].

For the origin of these results see PubChem BioAssay (Tox21).
